Assay results published in PubChem BioAssay (NCATS).
Results filed as inconclusive are left out. A number with no mark means an inactive call. Calls of active or inactive are those of the source. Unless noted, calls come from the whole dose curve.

Assays:
[1] = target: Cytochrome P450 1A2 (Homo sapiens) (UniProt P05177); test: p450-cyp1a2 (AID 410); note: potency is the fitted concentration of half-maximal effect;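 for activity change, negative = inhibition: -100% = full effect of reference inhibitor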
Chain of Cytochrome P450 1A2 (Homo sapiens) (P05177 whole entry, looked up): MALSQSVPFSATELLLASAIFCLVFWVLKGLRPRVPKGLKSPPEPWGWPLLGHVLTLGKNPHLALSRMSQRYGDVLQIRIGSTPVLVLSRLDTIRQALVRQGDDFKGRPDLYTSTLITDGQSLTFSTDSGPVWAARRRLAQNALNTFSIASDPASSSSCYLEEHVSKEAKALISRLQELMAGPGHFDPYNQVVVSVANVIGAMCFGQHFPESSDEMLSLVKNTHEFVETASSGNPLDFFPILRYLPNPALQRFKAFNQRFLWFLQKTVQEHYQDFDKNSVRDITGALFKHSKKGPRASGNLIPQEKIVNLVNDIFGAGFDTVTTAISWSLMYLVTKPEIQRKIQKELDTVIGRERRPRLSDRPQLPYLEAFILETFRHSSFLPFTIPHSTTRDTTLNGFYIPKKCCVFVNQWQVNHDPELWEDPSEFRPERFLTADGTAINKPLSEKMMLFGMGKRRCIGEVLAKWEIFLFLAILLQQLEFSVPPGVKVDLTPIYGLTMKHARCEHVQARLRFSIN
Outline: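 20nM CYP1A2, 100uM Luciferin-ME (=Km), 100mM KPO4; cpd 10 min RT; +NADPH regen, 60 min RT; stop/detect 20 min; luminescence. Normalized to furafylline 57 uM = full inhibition.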

[2] = NFAT Signaling Pathway (AID 444; active = well fitted curve in either direction with a large enough effect, not every such curve was filed as active;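 note: carbachol stimulus at about its EC50 of 1 µM final; % is set by controls: 0 for no effect and ±100 for the full control effect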); conditions: Jurkat NFAT-bla M1, carbachol, beta-lactamase ratio, 5 h; at 38 µM (top of the series) unless noted
Outline: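 Read-out: CCF4 FRET ratio (460 nm/530 nm) after 1 h RT dye loading, used for %activity and AC50 from titration series. Cells: Jurkat NFAT-β-lactamase/M1 line, treated with compound plus 1 uM carbachol for 5 h, 37 °C.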

[3] = Cell Viability - BJ (AID 421); conditions: BJ fibroblast viability, qHTS;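 note: potency is the fitted concentration of half-maximal effect; cells exposed to compound for 40 hours at 37 °C before readout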
Outline: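 Normal human BJ foreskin fibroblasts, 1500/well in complete medium, treated 40 hr at 37 °C. Cellular ATP by CellTiter-Glo luminescence; normalized to DMSO and 100 uM tamoxifen, AC50 from Hill fit.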

[4] = Cell Viability - Jurkat (AID 426;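 active = dose-dependent loss of cell ATP signal giving a full or clear fitted curve, ranked by lower potency value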; note: potency is the fitted concentration of half-maximal effect); conditions: qHTS
Outline: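 Luminescent ATP read-out (CellTiter-Glo, 20 min at room temperature) after 40 hr compound exposure at 37 °C of Jurkat E6-1 cells, 5000/well. Decreased ATP taken as cytotoxicity; AC50 from standard Hill equation.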

[5] = Cell Viability - Hek293 (AID 427;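 active = compounds whose dose-response curve shows a full or clear partial loss of cell viability, called from curve shape rather than a numeric limit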;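 note: potency is the fitted concentration of half-maximal effect; cells exposed to compound for 40 hours at 37 °C before reading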); conditions: qHTS
Outline: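 HEK293 cells in complete medium were exposed to compound for 40 hr at 37 °C, then cellular ATP was read by CellTiter-Glo luminescence. Data were normalized to DMSO (basal) and 100 uM tamoxifen (100% inhibition), and AC50 came from Hill fits.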

[6] = Cell Viability - HepG2 (AID 433); conditions: qHTS;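 note: potency is the fitted concentration of half-maximal effect; potency for ATP loss meaning cytotoxicity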
Outline: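 ATP luminescence (CellTiter-Glo) after 40 h compound exposure, 37 °C, HepG2, 1500 cells/well, complete medium. Normalized: DMSO = basal, 100 uM tamoxifen = 100% inhibition. AC50 via standard Hill equation.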

[7] = Cell Viability - MRC5 (AID 434); conditions: MRC5 lung fibroblast viability, qHTS;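 note: potency is the fitted concentration of half-maximal effect; potency reflects cytotoxicity seen as loss of intracellular ATP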
Outline: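 AC50 values come from Hill-equation fits of intracellular ATP loss, measured by CellTiter-Glo luminescence. Normal lung fibroblasts (MRC5) had 40 hr compound treatment at 37 C, normalized between DMSO and 100 uM tamoxifen.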

[8] = Cell Viability - SK-N-SH (AID 435); conditions: SK-N-SH neuroblastoma cell viability qHTS; note: potency is the fitted concentration of half-maximal effect
Outline: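 CellTiter-Glo ATP luminescence, 20 min RT read; cells pre-plated 5 hr, compound 40 hr at 37 °C, 1500 cells/well, complete medium. Normalized DMSO = 0, 100 uM tamoxifen = 100% inhibition; Hill-fit AC50.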

[9] = AP1 Signaling Pathway (AID 357; active = well fitted curve in either direction with a large enough effect, not every such curve was filed as active;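 note: ME-180 reporter cells stimulated with EGF at its EC50 level; % is set by controls: 0 for no effect and ±100 for the full control effect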); conditions: ME-180 (cervical carcinoma) AP-1-bla reporter, EGF-induced, beta-lactamase ratio, 5 h; at 17.2 µM (top of the series)
Outline: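 First, ME-180 AP-1-bla cells were cultured overnight at 37 °C in low-serum Opti-MEM. Next, titrated compounds with EC50 EGF were incubated 5 hours. Finally, CCF4 was added for 2.5 hours and the 460/530 nm ratio recorded.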

## O=C(O)[C@@H]1C[C@@H](C(=O)O)N1
[1]
  Potency: 31.6 µM (active)

## COC1=C(OC)C(=O)c2ccccc2C1=O
[1]
  Potency: 3.98 µM (active)
[2]
  activity change, negative = inhibition: -8.88%

## Nc1ccc(O)c([N+](=O)[O-])c1
[3]
  Potency: > 92 µM
[4]
  Potency: 20.7 µM
[5]
  Potency: > 92 µM
[6]
  Potency: > 92 µM
[7]
  Potency: > 92 µM
[8]
  Potency: > 92 µM

## NCCO
[3]
  Potency: > 92 µM
[4]
  Potency: > 92 µM
[5]
  Potency: > 92 µM
[6]
  Potency: > 92 µM
[7]
  Potency: > 92 µM
[8]
  Potency: > 92 µM

## CCCCCCCCCCCCCCCCCC(=O)O
[3]
  Potency: > 92 µM
[4]
  Potency: > 92 µM
[5]
  Potency: > 92 µM
[6]
  Potency: > 92 µM
[7]
  Potency: > 92 µM
[8]
  Potency: > 92 µM

## Nc1nc(Cl)nc2c1ncn2[C@@H]1O[C@H](CO)[C@@H](O)[C@H]1O
[9]
  activity change, negative = inhibition: 0.568%
[2]
  activity change, negative = inhibition: 22.4% [at 17.2 µM]

## N=c1ccn2c(n1)O[C@H]1[C@H](O)[C@@H](CO)O[C@H]12
[1]
  Potency: inactive

## CCCOC(=O)c1ccc(O)cc1
[3]
  Potency: > 92 µM
[4]
  Potency: > 92 µM
[5]
  Potency: > 92 µM
[6]
  Potency: > 92 µM
[7]
  Potency: > 92 µM
[8]
  Potency: > 92 µM

## N#C/C(=C\c1c[nH]c2ccccc12)C(=O)c1ccc(O)c(O)c1
[1]
  Potency: 1.26 µM (active)
[2]
  activity change, negative = inhibition: 0.356%

## Cn1cc(C2=C(c3ccc(Cl)cc3Cl)C(=O)NC2=O)c2ccccc21
[1]
  Potency: 3.16 µM (active)

## Nc1nc2ccc([N+](=O)[O-])cc2s1
[3]
  Potency: > 92 µM
[4]
  Potency: > 92 µM
[5]
  Potency: > 92 µM
[6]
  Potency: > 92 µM
[7]
  Potency: > 92 µM
[8]
  Potency: > 92 µM

## CN(C)CCC(c1ccc(Cl)cc1)c1ccccn1 (centres undefined)
[3]
  Potency: > 92 µM
[4]
  Potency: > 92 µM
[5]
  Potency: > 92 µM
[6]
  Potency: > 92 µM
[7]
  Potency: > 92 µM
[8]
  Potency: > 92 µM

## O=c1cc(-c2ccccc2)oc2ccccc12
[3]
  Potency: > 92 µM
[4]
  Potency: > 92 µM
[5]
  Potency: > 92 µM
[6]
  Potency: > 92 µM
[7]
  Potency: > 92 µM
[8]
  Potency: > 92 µM

## CCCCCCCC/C=C\CCCCCCCC(=O)NCCO
[2]
  activity change, negative = inhibition: -20.4%

## O=C1CN(/N=C/c2ccc([N+](=O)[O-])o2)C(=O)N1
[3]
  Potency: > 92 µM
[4]
  Potency: 7.84 µM (active)
[7]
  Potency: > 92 µM

## N=C1N=C(N)c2cc3ccccc3cc21
[3]
  Potency: 62.7 µM (active)
[4]
  Potency: 32.2 µM (active)
[6]
  Potency: 54.6 µM (active)
[8]
  Potency: 33.3 µM (active)
